Test results taken from PubChem BioAssay AID720641 (ICCB-Longwood Screening Facility, Harvard Medical School, 2013).
Values joined by “and” are separate entries in the source; they are usually repeats but may differ in a detail not shown here. Equal values may be shown once. Screen size: about 170,000 compounds; about 900 (0.53%) were called active.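 The calls were made as follows: active = relative growth at most 50% at the other temperature and 20+ points below 30 °C, or under 10% at both; inactive = the rest, inconclusive results apart.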 What follows is part of a selection rich in actives, with near analogues and random picks from the rest.

Experiment: S. aureus growth inhibition at 42 and 30 °C, primary screen, LtaS inhibitor project, RN4220, two temperatures (AID 720641)
Details: OD600, 20 h, 42 °C, stronger effect = lower value

SMILES	relative growth	relative growth (measured here: growth at 30 °C)
COc1cc(NC(=O)c2cc3ccc4cccnc4c3[nH]2)cc(OC)c1OC	90.5% (inactive)	89.8%
CC1(C)S[C@@H]2[C@H](N=CN3CCCCCC3)C(=O)N2[C@H]1C(=O)O	93.7% (inactive)	82.3%
Cc1cc(C)c(NC(=O)C2CC3c4ccccc4C2C2C=CC=CC32)c(C)c1 (stereo not given)	123% (inactive)	88.2%
CCOC(=O)CN1C(=O)S/C(=C\c2ccc(-c3ccc(Cl)cc3Cl)o2)C1=O	89.9% (inactive)	87%
COC(=O)c1scc2c(N3CCCCC3)cc(C(F)(F)F)nc12	90.2% (inactive)	95.5%
Cc1cnc(C(=O)OCc2cc(=O)n3ccsc3n2)cn1	86.6% (inactive)	101%
CSc1nsc(SCC(=O)N2CCCC2)n1	93.6% (inactive)	82.6%
CC(C)n1c(CCC(=O)O)ccc1-c1ccc(F)cc1	126% (inactive)	97.4%
CN(C(=O)c1cccnc1Cl)C1CCS(=O)(=O)C1 (stereo not given)	115% (inactive)	88.3%
CCOc1ccc(C(=O)NN)cc1	77.2% (inactive)	80.8%
O=C(Nc1c[nH]c2ccccc12)NC1CCCC1	103% (inactive)	62.5%
CCOC(=O)c1cnc(SCSc2nc3ccccc3s2)nc1N	86.4% (inactive)	87%
O=C(Nc1cccc(Cl)c1)Nc1ccccn1	61.4% (inactive)	70%
CC(=O)Oc1cccc2c1OC(C)(C)C2	117% (inactive)	99.9%
FC(F)(F)c1cc(-c2ccc(Br)cc2)n[nH]1	8.64% (active)	4.24%
Clc1ccc(C(Cn2ccnc2)OCc2ccsc2Cl)c(Cl)c1 (stereo not given)	-0.03% (active) and -0.62% (active)	0.13% and 0.06%
O=C(COC(=O)c1n[nH]c2ccccc12)Nc1ccc(N2CCOCC2)cc1	104% (inactive)	96.3%
COc1ccc(-c2csc3ncnc(NCCSCc4ccco4)c23)cc1	67.1% (inactive)	66.9%
CCN(Cc1ccccc1)C(=O)c1cc2sccc2n1Cc1ccccc1	108% (inactive)	88.4%
NC(=O)c1ncoc1-c1cccc(Cl)c1	108% (inactive)	76%
COC(=O)c1ccc(C)c(NS(=O)(=O)c2ccc3c(c2)c(=O)sn3C)c1	0.12% (active)	0.2%
O=C(Sc1cccs1)c1csc(C2COc3ccccc3O2)n1 (stereo not given)	0.36% (active)	-0.46%
O=C(CSc1nc2ccsc2c(=O)n1Cc1ccccn1)Nc1nccs1	94% (inactive)	87.2%

SMILES	relative growth	relative growth (measured here: growth at 30 °C)
CCCCN(CC)S(=O)(=O)c1ccc(C(=O)Nc2nnc(-c3ccc(Cl)s3)o2)cc1	0.22% (active)	0.29%
O=C(CSc1ccccn1)Nc1cc(C(F)(F)F)cc(C(F)(F)F)c1	112% (inactive)	86.3%
Cc1ccc(CNC(=O)c2ccc(CS(=O)Cc3cccc(Cl)c3)o2)cc1 (stereo not given)	116% (inactive)	82.8%
C/C=C/c1ccc(OCC(=O)OC(C)C(N)=O)c(OC)c1 (stereo not given)	71.1% (inactive)	88.7%
CC1CCCCN1C(=O)c1ccc(Br)cc1 (stereo not given)	99.9% (inactive)	91.1%
N#CCSc1ccccc1NC(=O)CN1CCc2sccc2C1c1cccs1 (stereo not given)	94.4% (inactive)	87%
CCOc1ccc(CNC(=O)c2ccc(CS(=O)c3ccccc3)o2)cc1 (stereo not given)	101% (inactive)	79.9%
CC(=O)OCC(=O)CC12CC3CC(CC(C3)C1)C2	83.3% (inactive)	93.7%
Sc1ccc2ccccc2c1	82.2% (inactive)	91%
CC(=O)N1CC=C(c2ccc(O)cc2)CC1	37.5% (inactive)	31.2%
CCOC(=O)Nc1sccc1C(N)=O	106% (inactive)	101%
COc1ccc(C(C(=O)NC2CCCC2)N(C(=O)c2ccn[nH]2)c2ccc(F)cc2)cc1OC (stereo not given)	113% (inactive)	89%
O=S(=O)(Nc1ccc2cn[nH]c2c1)c1ccccc1	105% (inactive)	98.5%
Cc1ccc(S(=O)(=O)N(C)c2ccc(OCC(=O)N3CCN(c4ncccn4)CC3)cc2)cc1	105% (inactive)	95.7%
CC(NCc1ccc(OC(F)F)cc1OC(F)F)c1ccc(-n2ccnc2)cc1 (stereo not given)	101% (inactive)	92.4%
Cc1nc(/N=C(/N)NC(=O)Cc2ccccc2)nc2ccccc12	93.2% (inactive)	87.1%
N#C/C(=C\c1ccccc1F)c1ccccc1	110% (inactive)	92.3%
CCCCc1c(COC)nc(-c2ccc(Cl)cc2)[nH]c1=O	122% (inactive)	53%
Cc1c(/C=C/C(=O)Oc2ccc(C#N)cc2)sc2ccccc12	110% (inactive)	87.3%
CCOC(=O)CSc1ccccn1	94.9% (inactive)	101%
O=C(Oc1ccc(Cl)cc1)c1csc(C2COc3ccccc3O2)n1 (stereo not given)	92.8% (inactive)	92.7%
Cc1ccc(-c2nc3ccccn3c2Nc2c(C)cccc2C)o1	1.59% (active)	1.66%
CC1=Nc2c(ccc3cccnc23)C1(C)C	3.05% (active)	2.08%

SMILES	relative growth	relative growth (measured here: growth at 30 °C)
CC(Oc1ccccc1)C(=O)N[C@@H]1C(=O)N2[C@@H]1SC(C)(C)[C@@H]2C(=O)O (stereo not given in full)	-1.13% (active)	-0.8%
CC(C)CC(=O)n1c(=O)oc2ccccc21	96.6% (inactive)	101%
C=CCn1c(SCC(=O)Nc2sc(C(=O)OC)c(C)c2C(=O)OC)nc2ccccc21	103% (inactive)	90.4%
NC(=O)c1oc2ccccc2c1NC(=O)Cc1ccc(Cl)cc1	89.8% (inactive)	77.5%
c1ccc(-c2nc3ccccc3nc2N2CCCC2)cc1	97.9% (inactive)	98.8%
COC(=O)/C(C#N)=C(\NCc1ccc(Cl)cc1Cl)SC	99.2% (inactive)	99.3%
CCOC(=O)c1cc2oc(C)cc2n1CCCN1C(=O)c2ccccc2C1=O	-0.65% (active)	-0.53%
Cc1nc2ccccc2nc(C)c1=NOCC(=O)Nc1ccc(S(=O)(=O)N2CCOCC2)cc1	102% (inactive)	96.4%
CCCNc1ncnc2onc(-c3ccc(F)cc3)c12	90.2% (inactive)	91%
CCOC(=O)c1cc2n(c1N)-c1ccccc1C2=O	85.9% (inactive)	71.7%
NC(=O)C1CCN(C(=O)CSc2ccc3ccccc3c2)CC1	84.3% (inactive)	94.8%
CC(C)(C)C(=O)Nc1ccc(Br)cc1	109% (inactive)	84.5%
O=C(c1ccco1)N1CCN(C(=O)c2cc3c(s2)CCCC3)CC1	96.3% (inactive)	87.5%
Cc1c2cn[nH]c(=O)c2c(C)n1Cc1ccccc1	88.3% (inactive)	75.2%
CCOc1ccc(C(=O)N2CCC(Cc3ccccc3)CC2)cc1	122% (inactive)	75.5%
O=C(CCCN1C(=O)CSc2ncccc21)N1CCCCC1	98.9% (inactive)	84.5%
c1ccc2c(c1)CC(Nc1ccc3cn[nH]c3c1)C2	1.74% (active)	1.83%
CS(=O)(=O)c1ccc(-c2nnc(NC(=O)c3ccc4c(c3)OCCO4)o2)cc1	84.8% (inactive)	85.3%
CN(C)/N=C/c1ccc(OC(=O)c2ccco2)cc1	91.3% (inactive)	89.5%
CCN(CC(=O)NCc1ccc(Cl)cc1)C(=O)c1c(C)noc1C	84.2% (inactive)	95.1%
COc1cccc2c1OCc1sc3[nH]c(=S)[nH]c(=O)c3c1-2	50.5% (inactive)	32.4%
Oc1c(Cl)cc(Cl)c(Cl)c1Cc1c(O)c(Cl)cc(Cl)c1Cl	-0.02% (active)	-0.87%
CCn1c(SCc2c(C)noc2C)nc2cc(S(=O)(=O)N3CCOCC3)ccc21	63.8% (inactive)	94%

SMILES	relative growth	relative growth (measured here: growth at 30 °C)
CN(C)c1ccc(Nc2nc3ccccc3nc2NS(=O)(=O)c2cccs2)cc1	105% (inactive)	95.9%
CC1CCN(C(=O)COc2ccc(-c3nn(C)c(=O)c4ccccc34)cc2)CC1	86.8% (inactive)	89.7%
Oc1ccc(SSc2ccc(O)cc2)cc1	3.56% (active)	3.94%
CC(=O)Oc1cccc2c1C(=O)C=CC2=O	2.55% (active)	1.59%
COc1ccc(/C=C/C(=O)N2CCCC2)cc1OC	81.4% (inactive)	88.8%
O=C(/C=C/c1ccccc1)OCC(=O)N1CCc2ccccc21	134% (inactive)	88.3%
O=C(OCCN1CCCCC1)c1cccc(COc2ccc3ccccc3c2)c1	102% (inactive)	83%
COc1ccccc1NC(=O)Oc1ccc2ccncc2c1	105% (inactive)	97.9%
O=S(=O)(Cc1ccccc1)CC(O)COc1ccc(OC(F)(F)F)cc1 (stereo not given)	102% (inactive)	85%
COC(=O)c1ccc(NS(=O)(=O)c2cc(C(=O)OC)n(C)c2)cc1	106% (inactive)	88%
CC(Sc1ncnc2ccccc12)C(=O)Nc1cccc(C(F)(F)F)c1 (stereo not given)	115% (inactive)	80.8%
CCCCNC(=O)c1cc(-c2ccc(Cl)c(Cl)c2)on1	100% (inactive)	88%
CC1CCCCN1S(=O)(=O)c1ccc(I)cc1 (stereo not given)	103% (inactive)	105%
NC(=O)N/N=C1/C=C(c2ccccc2)C(O)(c2ccccc2)C1 (stereo not given)	109% (inactive)	91.3%
CC(NC(=O)CN1CCc2sccc2C1c1cccs1)c1ccc2c(c1)OCCO2 (stereo not given)	116% (inactive)	98.8%
Cc1ccc(-c2cc(C(=O)Oc3ccccc3Cl)no2)cc1C	0.23% (active)	-0.03%
Cc1ccccc1OCc1nc(C#N)c(NC(C)c2ccccc2)o1 (stereo not given)	82.4% (inactive)	79.9%
Oc1c(Cl)cc(Cl)cc1C1Nc2cc(C(F)(F)F)ccc2-n2cccc21 (stereo not given)	5.2% (active)	6.75%
CO[C@@H]1[C@@H](OC(N)=O)[C@H](O)[C@H](Oc2ccc3c(O)c(NC(=O)c4ccc(O)c(CC=C(C)C)c4)c(=O)oc3c2C)OC1(C)C	-0.38% (active)	0.14%
N#Cc1c(-c2ccco2)cc(C2CC2)nc1SCC(=O)c1ccc(Br)cc1	82.6% (inactive)	76.7%
CNC(=O)C1CCN(S(=O)(=O)c2c(C)noc2/C=C/c2cccc(C)c2)CC1	107% (inactive)	81.4%
